Test results from PubChem BioAssay.
Active and inactive are the calls of the source. No rule for the calls is given here. Where a SMILES comes first, the peptide text is derived from it. The star is where a group is joined. Boc = CC(C)(C)OC(=O)*

target: Pantothenate synthetase (Mycobacterium tuberculosis (strain ATCC 25618 / H37Rv)) (UniProt P9WIL5); experiment: Coupled enzyme confirmation of inhibitors against recombinant Mtb PanC (AID 375); settings: coupled enzyme assay; at 10 µM, hits give high values;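 also: 0% = full reaction with vehicle and 100% = no enzyme background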
Sequence (P9WIL5 whole entry, looked up): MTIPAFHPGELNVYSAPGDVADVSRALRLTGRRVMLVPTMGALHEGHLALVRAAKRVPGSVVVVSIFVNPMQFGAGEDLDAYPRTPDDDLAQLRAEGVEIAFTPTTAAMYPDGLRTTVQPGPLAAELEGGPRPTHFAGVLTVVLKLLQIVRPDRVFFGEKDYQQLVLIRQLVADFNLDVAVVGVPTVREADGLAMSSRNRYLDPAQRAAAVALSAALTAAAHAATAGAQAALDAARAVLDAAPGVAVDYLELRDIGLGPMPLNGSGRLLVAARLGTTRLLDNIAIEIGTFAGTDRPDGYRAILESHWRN

Question: How did the inhibition turn out when `O=c1cc(-c2ccc(Cl)cc2)[nH][nH]1` was run?
Answer: 1% (inactive)

Question: How did the inhibition turn out when `O=C(NCc1cccnc1)c1ccccn1` was run?
Answer: 0% (inactive)

Question: For `O=C1C2ON(c3ccc(Cl)cc3)C(c3ccco3)C2C(=O)N1c1ccccc1` (stereo not given), which inhibition is on record?
Answer: 0% (inactive)

Question: Which inhibition does the source give for `Nn1c(SCC(=O)Nc2ccc(Oc3ccccc3)cc2)nnc1C1CC1` here?
Answer: 7% (inactive)

Question: `COc1ccc(OC)c(S(=O)(=O)NCCO)c1` was tested. Which inhibition did it give?
Answer: 1% (inactive)

Question: Which inhibition does the source give for `CCCCOc1ccc(S(=O)(=O)n2c(C)nc3ccccc32)cc1` here?
Answer: 0% (inactive)

Question: How did the inhibition turn out when `CC(C)CC(NC(=O)OC(C)(C)C)C(=O)NC(C(=O)NC(C)C(N)=O)C(C)C` (stereo not drawn) (Boc-Leu-Val-Ala-NH2; configuration not given here) was run?
Answer: 16% (inactive)

Question: `CCC1(CC)NC(=O)NC1=O` was tested. Which inhibition did it give?
Answer: 0% (inactive)

Question: `CC(C)N=c1cc2n(-c3ccc(Cl)cc3)c3ccccc3nc-2cc1Nc1ccc(Cl)cc1` was tested. Which inhibition did it give?
Answer: 0% (inactive)

Question: How did the inhibition turn out when `O=C1c2ccccc2C(=O)N1CCC(=O)N1CCc2ccccc21` was run?
Answer: 0% (inactive)

Question: With `Cc1ccc(-c2[nH]nc3c2C(c2ccoc2)C(C#N)=C(N)O3)cc1C` (stereo not given) as the compound, how does the inhibition read?
Answer: 0% (inactive)

Question: Which inhibition does the source give for `CC(C)(C)Nc1nc(OCC(F)(F)F)nc(OCC(F)(F)F)n1` here?
Answer: 0% (inactive)

Question: How did the inhibition turn out when `C/C(Cl)=C\Cn1c(NCCc2ccccc2)nc2c1c(=O)n(C)c(=O)n2C` was run?
Answer: 1% (inactive)

Question: For `CCOC(=O)C1=C(CN2CCOCC2)NC(=O)NC1c1cc(C)ccc1C` (stereo not given), which inhibition is on record?
Answer: 2% (inactive)

Question: With `COc1ccc(-c2nc(CS(=O)CC(=O)N3CCCC3)c(C)o2)cc1` (stereo not given) as the compound, how does the inhibition read?
Answer: 0% (inactive)

Question: For `CCN(CC)CCOC(=O)c1ccc(NC(=O)COc2cc(=O)n(CC)c3ccccc23)cc1`, which inhibition is on record?
Answer: 2% (inactive)

Question: How did the inhibition turn out when `COCCOC(=O)C1=C(C)NC(=O)CC1c1cc2c(cc1Br)OCO2` (stereo not given) was run?
Answer: 1% (inactive)

Question: How did the inhibition turn out when `COC(C)(C)c1cc(C(C)(C)C)nc(N)n1` was run?
Answer: 0% (inactive)

Question: How did the inhibition turn out when `O=C1CCCC2=C1C(c1cccc(Br)c1)n1nc(-c3ccco3)nc1N2` (stereo not given) was run?
Answer: 0% (inactive)

Question: With `CC(C)CNC(=O)c1c(N)n(/N=C/c2ccccn2)c2nc3ccccc3nc12` as the compound, how does the inhibition read?
Answer: 0% (inactive)

Question: `CCOC(=O)c1ccc(NCc2nc3ccccc3[nH]2)cc1` was tested. Which inhibition did it give?
Answer: 4% (inactive)

Question: For `O=C(NC1CC1)c1cccc(Nc2ccc(-c3ccc4c(c3)OCCO4)nn2)c1`, which inhibition is on record?
Answer: 1% (inactive)

Question: With `CCN(CC)C(=O)c1ccc(O)c(OC)c1` as the compound, how does the inhibition read?
Answer: 0% (inactive)

Question: `COc1cccc(NC(=O)N(Cc2ccco2)C(C)c2cccs2)c1` (stereo not given) was tested. Which inhibition did it give?
Answer: 2% (inactive)

Question: With `COc1cc(CN2CCC(C(=O)NC3CCCC3)CC2)ccc1O` as the compound, how does the inhibition read?
Answer: 0% (inactive)

Question: How did the inhibition turn out when `COc1cccc(-c2nnc(NC(C)=O)o2)c1` was run?
Answer: 0% (inactive)

Question: `COC(=O)Nc1nc2ccc(Sc3ccccc3)cc2[nH]1` was tested. Which inhibition did it give?
Answer: 8% (inactive)

Question: How did the inhibition turn out when `CNC(=O)CN(c1ccc(C(C)C)cc1)S(C)(=O)=O` was run?
Answer: 0% (inactive)

Question: Which inhibition does the source give for `CC(=O)Nc1cccc(-c2nnc(-c3ccccc3)o2)c1` here?
Answer: 4% (inactive)

Question: With `COc1cc(NC(=O)Cc2nn(C)c(=O)c3ccccc23)cc(OC)c1` as the compound, how does the inhibition read?
Answer: 0% (inactive)

Question: Which inhibition does the source give for `O=S(=O)(NCc1ccc(Cl)cc1)c1cnc[nH]1` here?
Answer: 0% (inactive)

Question: With `Brc1ccc2ncnc(Nc3ccc(N4CCOCC4)cc3)c2c1` as the compound, how does the inhibition read?
Answer: 0% (inactive)

Question: For `Cc1ccc(S(=O)(=O)NC(=O)c2cc(C)n(CCCn3ccnc3)c2C)cc1`, which inhibition is on record?
Answer: 2% (inactive)

Question: Which inhibition does the source give for `CCN1C(=O)NC(c2cc(Br)ccc2OC)C(C(=O)OC)=C1C` (stereo not given) here?
Answer: 0% (inactive)

Question: `O=C1CC(c2ccccc2)CC(O)=C1C=NCCN1CCOCC1` (stereo not given) was tested. Which inhibition did it give?
Answer: 5% (inactive)

Question: For `Cn1c(=O)[nH]c(=O)c2c1nc(N1CCNCC1)n2CCOc1ccccc1`, which inhibition is on record?
Answer: 0% (inactive)

Question: With `CC1Cc2ccccc2N1C(=O)c1cccnc1` (stereo not given) as the compound, how does the inhibition read?
Answer: 0% (inactive)

Question: `COc1ccccc1-c1noc(-c2cccnc2)n1` was tested. Which inhibition did it give?
Answer: 13% (inactive)

Question: With `COc1ccc(-n2cnnc2SCCC#N)cc1` as the compound, how does the inhibition read?
Answer: 0% (inactive)

Question: Which inhibition does the source give for `Cc1ccc(C)c(S(=O)(=O)NCc2cccnc2)c1` here?
Answer: 7% (inactive)
